Inhibition data for 57 compounds are collected here from PubChem BioAssay AID485344 (National Center for Advancing Translational Sciences (NCATS), 2010).

Molecules are shown by their SMILES. Hit rate of the full screen: of about 340,000 compounds, about 6,900 (2%) were called active. What follows is part of a selection rich in actives, with near analogues and random picks from the rest. Values without a mark were called inactive. Rule as the data show it: active = inhibition above about 30%; inactive = below that, where a call was filed.

A word on the inhibition: it is the relative decrease from the control value, in per cent.

D(2) dopamine receptor (Homo sapiens), sequence (P14416 whole entry, looked up): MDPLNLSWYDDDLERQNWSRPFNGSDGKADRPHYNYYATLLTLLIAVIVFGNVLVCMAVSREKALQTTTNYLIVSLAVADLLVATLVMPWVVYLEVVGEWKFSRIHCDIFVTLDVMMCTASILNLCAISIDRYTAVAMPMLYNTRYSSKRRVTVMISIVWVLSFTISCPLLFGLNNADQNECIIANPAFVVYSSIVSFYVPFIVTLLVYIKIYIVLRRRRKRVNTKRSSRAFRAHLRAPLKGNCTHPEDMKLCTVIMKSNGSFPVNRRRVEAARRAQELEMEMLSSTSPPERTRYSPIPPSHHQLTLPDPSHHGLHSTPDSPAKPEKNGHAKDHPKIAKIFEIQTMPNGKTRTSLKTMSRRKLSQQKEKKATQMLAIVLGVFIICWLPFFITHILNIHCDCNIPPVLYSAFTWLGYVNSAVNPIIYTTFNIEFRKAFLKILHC

For the assay, the target named is D(2) dopamine receptor (Homo sapiens) (UniProt P14416). The assay is described as follows: HTS Assay for Allosteric Antagonists of the Human D2 Dopamine Receptor: Primary Screen for Antagonists. Also: 0% is about no effect. The following applies: HEK293 TREx D2 cells, calcium flux, dopamine EC80; at 10 µM; hits give high values. Summed up:
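Inhibition of EC80 dopamine-driven calcium flux, recorded kinetically, defines activity here; cells are a tetracycline-induced HEK293 T-REx line expressing force-coupled D2.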
(Calcium flux is commonly read through the fluorescence of an indicator in the cells.)
As to `CCOC(=O)C1=C(c2ccc(OC)cc2)C(=O)c2ccccc2C1=O`, the inhibition is -4.28%. Turning to `O=C(COC(=O)c1cc(S(=O)(=O)N2CCOCC2)ccc1Cl)NCCc1ccccc1`, the inhibition was -3.61%. Turning to `COc1ccccc1/C=C/C=N/NC(=O)CN1CCN(Cc2ccccc2)CC1`, the inhibition is -10.7%. In the case of `Cc1nn(Cc2ccccc2)c(C)c1C(=O)NCCCN1CCCC1=O`, the inhibition is 0.482%. Turning to `CCOC(=O)C1CCN(C(=O)Cn2nc(C)c3c(C)n(-c4ccccc4)nc3c2=O)CC1`, the inhibition is 2.33%. In the case of `COc1cc(NC(=O)NCC2CCN(Cc3ccc(C)cc3)CC2)cc(OC)c1OC` it was 33.3% (active). In the case of `CCCCCCSc1ccc([C@@H]2[C@@H]3C(=O)N(CC)C(=O)[C@@H]3[C@]3(C(=O)OC)CCCCN23)cc1OC`, the inhibition was 6.12%. Turning to `CCO[C@H]1OC(C(=O)N2CCCCCCC2)=C[C@@H](c2ccc(C(F)(F)F)cc2)[C@@H]1CCCO`, the inhibition was 30.3% (active). Take `CCOC(=O)c1cn(CC(=O)Nc2ccc(C(C)C)cc2)nn1`: the inhibition is -8.92%. As for `Cc1ccc(NC(=S)N(CCN(C)C)Cc2cccs2)cc1C`, the inhibition is 12.4%. For `Cc1cccc(OCC(=O)Nc2ccc(C(=O)O)cc2NC(=O)COc2cccc(C)c2)c1`, the inhibition was -10.4%.

As for `CC(C)=C(NC(=O)c1ccccc1)C(=O)N/N=C(\C)c1ccccc1O`, the inhibition is 62.7% (active). Under `N#Cc1ccccc1S(=O)(=O)N1CCN(Cc2c(O)ccc3ccccc23)CC1` stands -16.7%; under `O=c1ccc(S(=O)(=O)N2CCCC2)cn1Cc1nc(-c2ccccc2)no1`, 15.2%; under `O=C(CCCc1ccccc1)NCc1ccccc1`, 7.76%.

For the compound `O=C(c1ccco1)N1CCN(C(=O)c2ccc(COc3ccc(F)cc3)o2)CC1`, the inhibition was 1.11%.

Consider `Cc1onc(C(=O)NN)c1-c1csc(COc2ccccc2)n1`, for which the inhibition was 20.6%.

Regarding `Cc1ccc(S(=O)(=O)N(C)C)cc1NC(=O)C(C)OC(=O)c1ccc2ccccc2n1` (configuration not stated), the inhibition is 5.2%.

Regarding `COc1ccccc1C(=O)NC(CCSC)C(=O)N1CCN(C(C)=O)CC1` (configuration not stated), the inhibition was 17.9%. In the case of `O=C(CSc1nnc(COc2ccc(Cl)cc2)n1Cc1ccco1)N1CCNC1=O` it was 0.458%; in that of `C[C@H](NC(=O)c1ccccc1)C(=O)OCC(=O)c1c[nH]c2ccccc12`, -14%. With `OCC[C@H]1C[C@H](O)[C@@H](O)[C@]2(CCc3ccccc3O2)O1`, the inhibition was 4.64%. Under `Cc1ccc(S(=O)(=O)N2CCCCC2)cc1C(=O)N1CCN(CCO)CC1` stands -6.17%; under `OC(COc1ccc2c(c1)CCC2)CN1CCN(c2cccc(Cl)c2)CC1` (configuration not stated), 39.2% (active); under `COc1ccc(NC(=O)CSc2nnc(C3CC3)n2C)cc1S(=O)(=O)N1CCCCC1`, -7.07%.

Consider `CCOc1ccc(-c2nc(N)ncc2-c2ccccc2OC)c(O)c1`, for which the inhibition was 34.9% (active). Consider `O=C(COC(=O)C1CCCCC1)Nc1ccc([N+](=O)[O-])cc1`, for which the inhibition was 35.3% (active).

For the compound `CC(C)c1ccc(OCC(O)Cn2cnc3ccccc32)cc1` (configuration not stated), the inhibition was 5.76%. As for `CSc1ccccc1NC(=O)COC(=O)CCCOc1ccc(C)cc1`, the inhibition was 5.07%.

For the compound `COc1cc2ccccc2cc1C(=O)Nc1ccncc1`, the inhibition was 5.03%.

Take `O=C(CN1CCN(C2CCS(=O)(=O)C2)CC1)N1N=C(c2ccc(Cl)cc2)CC1c1ccco1` (configuration not stated): the inhibition is -10.4%. In the case of `Cc1ccc(S(=O)(=O)Cc2cc(-c3ccc(Cl)cc3)no2)cc1` it was -17%.

For `O=C(CSc1cccc[n+]1[O-])c1ccc(Cl)cc1`, the inhibition is 11.7%. On to `O=C(CCNC(=O)c1ccccc1)Nc1nc2ccccc2s1`, for which the inhibition is 9.78%. As to `CC1CCCN(CC(=O)Nc2cc(Cl)ccc2Oc2ccccc2)C1` (configuration not stated), the inhibition is -9.74%. Under `NS(=O)(=O)c1ccc(NC(=O)COC(=O)c2ccco2)cc1` stands 38.5% (active); under `CCN(CC)C(=O)CN(c1cccc([N+](=O)[O-])c1)S(=O)(=O)c1ccccc1`, -8.71%; under `O=[N+]([O-])c1ccc(S(=O)(=O)Nc2cccc(-c3ccc(N4CCCC4)nn3)c2)cc1`, -6.06%. As for `COc1cccc(CNC(=O)CCC2CCCN(C(=O)c3ccoc3C)C2)c1` (configuration not stated), the inhibition was -10.4%.

Consider `CC(=C/c1ccccc1)/C=N/NC(=O)c1cc(C)oc1C`, for which the inhibition is 36.9% (active). On to `NC(=O)c1ccc(NC(=O)COC(=O)c2ccc([N+](=O)[O-])cc2)cc1`, for which the inhibition was -23.5%. For `CC(=O)Nc1ccc(N2C(=O)C3C4C=CC(CC4)C3C2=O)cc1` (configuration not stated), the inhibition is 2.36%. In the case of `COc1ccc(C(=O)OCC(=O)Nc2cccc(C(C)=O)c2)cc1OC`, the inhibition was 113% (active). `COC(=O)C1CCN(C(=O)NC2CC(=O)N(c3ccc4c(c3)OCCO4)C2)CC1` (configuration not stated): the inhibition was 10.2%. For the compound `CC(=O)Nc1ccc(NC(=O)CSc2nnc(C3CC3)n2-c2ccccc2)cc1`, the inhibition was 2.45%. For the compound `CC(=O)NCC(=O)N(Cc1ccco1)C1(C(=O)NC2CCCC2)CCCCC1`, the inhibition is 22.2%.

For `O=[N+]([O-])c1ccc(NCCCN2CCOCC2)c(Cl)c1`, the inhibition is -7.9%.

On to `Cc1nnc(SCC(N)=O)n1CC1CCCO1` (configuration not stated), for which the inhibition was 32.8% (active). For `Cc1cc(C)c(C#N)c(SCC(=O)N(CC(C)C)C2CCS(=O)(=O)C2)n1` (configuration not stated), the inhibition was 6.67%. For `COc1ccccc1CN1CCN(Cc2cc(OC)c(OC)cc2OC)CC1`, the inhibition was -0.792%.

For the compound `O=C(Nc1ccc(-c2nnc(-c3ccccc3)o2)cc1)C1CCCO1` (configuration not stated), the inhibition is -12.9%. For `CCCCC(CCC(=O)Nc1ccc(C(=O)OCC)cc1)C(=O)O` (configuration not stated), the inhibition is 4.1%. Turning to `NS(=O)(=O)c1ccc(CNC(=O)c2cccc(Oc3ccccc3)c2)cc1`, the inhibition was 9.32%. In the case of `Cc1ccc(S(=O)(=O)N(CC(O)CN2CCCCC2)c2cccc([N+](=O)[O-])c2)cc1` (configuration not stated), the inhibition is 35.8% (active). As for `Cc1ccccc1C(=O)NC(=S)Nc1ccc(N2CCN(C(=O)c3ccccc3)CC2)cc1`, the inhibition is -1.88%. With `Cc1cccc(C(=O)NCC(=O)OCC(=O)N(C)CC(=O)Nc2ccccc2Cl)c1`, the inhibition was -38.4%. In the case of `Cc1cc(C)n(-c2nnc(C)n2NC(=O)c2cccc(Cl)c2)n1`, the inhibition was 46.8% (active).
